Measurements reported in PubChem BioAssay AID1212 (NMMLSC, 2008).
Active and inactive are the calls of the source.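 How the source made its calls: active means blocks over 60% of fluorescent estradiol binding at 10 µM; inactive means the rest.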

Each compound was assayed against G-protein coupled estrogen receptor 1 (Homo sapiens) (UniProt Q99527) (assay: GPR30 competitive binders vs fluorescent estrogen, primary screen, cell-based, Cos7 GPR30-GFP, flow cytometry, 10 µM (AID 1212)). Conditions: fluorescent estrogen competition, at 10 µM; stronger effect = higher value.
`CCCCOc1cc(OCCCC)c2c3c(c(=O)oc2c1)CCCC3` was tested, and the inhibition was 34% (inactive). With `CCOc1cc2c(c([N+](=O)[O-])c1)NC(c1ccc(Cl)cc1)C1CC=CC21` (stereo not drawn) the outcome was “inactive”. `Cc1oc2ccc(OCC#N)cc2c1C(=O)OC(C)C` was tested, and the outcome was “inactive”. In the case of `COC(=O)c1ccc2c(c1)C1C=CCC1C(c1cccc([N+](=O)[O-])c1)N2` (stereo not drawn), the inhibition is reported as 16% (inactive). `COc1cc([N+](=O)[O-])cc2c1NC(c1ccc(Cl)cc1)C1CC=CC21` (stereo not drawn) was tested, and the inhibition was 9% (inactive). With `CCOc1ccc(NS(=O)(=O)c2ccc3c(c2)[C@H]2C=CC[C@H]2[C@@H](c2ccc(C(=O)O)cc2)N3)cc1` the inhibition was 100% (active). With `CCC(Oc1ccc2c3c(c(=O)oc2c1C)CCC3)C(=O)OC` (stereo not drawn) the outcome was “inactive”. In the case of `CC(=O)Oc1ccc(C2Nc3c(C(=O)O)ccc([N+](=O)[O-])c3C3C=CCC32)cc1` (stereo not drawn), the inhibition is reported as 99% (active).
